From PubChem BioAssay (NCATS)
Inconclusive results are not listed. Calls of active or inactive are those of the source. Unless noted, how the calls were made is not given here.

Columns and labels:
[1] = qHTS profiling of the MIPE4 collection as inhibitors of Plasmodium falciparum (3D7) proliferation (AID 743344);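 further: scaled between DMSO vehicle wells and 0.29 µM artemisinin as full inhibition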; conditions: P. falciparum 3D7 in erythrocytes, SYBR Green DNA fluorescence, 72 h; at 28.5 µM unless noted
Procedure, shortened: (§1)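 Parasite DNA was quantified by SYBR Green I fluorescence (ex 485, em 535 nm) after overnight lysis in saponin/Triton buffer at room temperature. Cultures at 0.3% parasitemia and 2.5% hematocrit were first exposed to compound for 72 h at 37 C; signals were normalised to artemisinin (0.29 uM) and vehicle wells.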

[2] = qHTS profiling of the MIPE4 collection as inhibitors of Plasmodium falciparum (DD2) proliferation (AID 743345); conditions: P. falciparum Dd2 in erythrocytes, SYBR Green DNA, 72 h; at 28.5 µM unless noted
Procedure, shortened: as §1

[3] = qHTS profiling of the MIPE4 collection as inhibitors of Plasmodium falciparum (DD2) proliferation (Rep 2) (AID 743346); conditions: P. falciparum Dd2 in erythrocytes, SYBR Green DNA, 72 h; at 28.5 µM unless noted
Procedure, shortened: as §1

[4] = qHTS profiling of the MIPE4 collection as inhibitors of Plasmodium falciparum (HB3) proliferation (AID 743347);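 further: plate controls were DMSO vehicle wells for no effect and artemisinin wells for full effect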; conditions: P. falciparum HB3 in erythrocytes, SYBR Green DNA, 72 h; at 28.5 µM unless noted
Procedure, shortened: as §1

[5] = High-throughput drug toxicity screening in the BPDCN cell line Gen2.2 (AID 1224824); conditions: Gen2.2 BPDCN cells; at 45.8 µM (top of the series) unless noted;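 further: cells exposed to compounds for 48 h before reading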
Procedure, shortened: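 Gen2.2, 500 cells/well, phenol red-free RPMI/10% FBS/Pen-Strep; 48 h cpd, 37 °C/5% CO2; CTG lum, 15 min RT. Norm: DMSO = 100%, bortezomib 9.2 uM final = 0%.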

[6] = High-throughput drug toxicity screening in the BPDCN cell line Cal-1 (AID 1224825); conditions: Cal-1 BPDCN cell viability, qHTS; at 45.8 µM (top of the series) unless noted
Procedure, shortened: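 Viability of the BPDCN line Cal-1 is measured as ATP-based luminescence (CellTiter-Glo) following 48 h incubation with compounds. Percent activity uses DMSO-treated wells as 100% and 9.2 uM bortezomib as 0%.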

[7] = qHTS assay for measurement of the activity of small molecule inhibitors on Zika virus induced Caspase-3 activity in human iPSC derived neural progenitor cells (hNPCs) (AID 1224857; active means well fitted curve in the direction sought with a large enough effect; an effect the other way counts as inactive or inconclusive; further: nearly all actives have a fitted effect of over 65% in size; further: potency means the concentration at half of the fitted maximal effect)
Procedure, shortened: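 Cells were plated at 350 per well and grown 16 to 20 hours. Compound pretreatment lasted one hour, after which ZIKV (2 FFU/cell) was added for 6 hours. Percent inhibition was normalized between uninfected and infected controls.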

[8] = qHTS assay for measurement of the activity of small molecule inhibitors on Zika virus induced Caspase-3 activity in human astrocytoma cells (AID 1224859; active means well fitted curve in the direction sought with a large enough effect; an effect the other way counts as inactive or inconclusive; further: potency means the concentration at half of the fitted maximal effect)
Procedure, shortened: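 Percent inhibition of virus-induced caspase-3/7 signal is calculated against uninfected and ZIKV-infected control cells. Cells are SNB-19, infected at 2 FFU/cell for 6 h after 1 h compound exposure.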

[9] = qHTS Screen of the MIPE 4.0 Collection Against Ewings Sarcoma (RDES) (AID 1259252; active means well fitted curve in the direction sought with a large enough effect; an effect the other way counts as inactive or inconclusive; further: potency means the concentration at half of the fitted maximal effect; nearly all actives have a fitted effect of over 35% in size)
Procedure, shortened: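 Compound titrations go onto adherent log-phase cells 4 h after seeding, incubate 48 h at 37C, then CellTiter-Glo luminescence reports viability relative to DMSO and cell-free controls.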

[10] = qHTS profiling for inhibitors of Plasmodium falciparum (3D7) proliferation (AID 743322);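 further: infected erythrocytes exposed to compound for 72 h before lysis; 100% = DMSO vehicle wells and 0% = 0.29 µM artemisinin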; conditions: P. falciparum 3D7 proliferation; at 28.7 µM (top of the series) unless noted
Procedure, shortened: as §1

[11] = qHTS profiling for inhibitors of Plasmodium falciparum (DD2) proliferation (AID 743323); conditions: lower = more inhibition; at 28.7 µM (top of the series) unless noted
Procedure, shortened: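 Parasite proliferation measured via DNA-dye fluorescence, as uninfected erythrocytes lack DNA. Cultures at 0.3% parasitemia and 2.5% hematocrit incubated 72 h with compound; signal scaled between vehicle and 0.29 uM artemisinin wells.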

[12] = qHTS profiling for inhibitors of Plasmodium falciparum (HB3) proliferation (AID 743324; active means well fitted curve in the direction sought with a large enough effect; an effect the other way counts as inactive or inconclusive;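 further: 100% = DMSO vehicle wells and 0% = artemisinin-treated control wells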); conditions: Plasmodium falciparum HB3 blood-stage proliferation; at 28.7 µM (top of the series) unless noted
Procedure, shortened: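 SYBR Green fluorescence (485 ex/535 em) of lysed cultures, incubated overnight at room temperature in the dark, quantifies parasite DNA. Infected erythrocytes at 0.3% parasitemia and 2.5% hematocrit were exposed 72 h; values normalized to DMSO and 0.29 uM artemisinin controls.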

| SMILES | parasite growth, % of DMSO control [1] | parasite growth remaining, % of DMSO control (lower = more inhibition) [2] | parasite growth, % of control (lower = inhibition) [3] | growth, % of control [4] | cell viability, % of control (lower = more cytotoxic) [5] | viability (% of control) [6] | Potency [7] | Potency [8] | Potency [9] | remaining parasite growth % (stronger effect = lower value) [10] | activity, percent of control [11] | remaining proliferation (% of control), lower = more inhibition [12] |
| --- | --- | --- | --- | --- | --- | --- | --- | --- | --- | --- | --- | --- |
| CC(C)(F)C[C@H](N[C@@H](c1ccc(-c2ccc(S(C)(=O)=O)cc2)cc1)C(F)(F)F)C(=O)NC1(C#N)CC1 | 56.4% | 64.3% | 61% | 68.4% | 153% | 99.1% | inactive | inactive | 18.7 µM (active) | – | – | – |
| CNC(=O)c1ccc2c(C(=Nc3cccc(CN(C)C)c3)c3ccccc3)c(O)[nH]c2c1 | 19.9% | 18.6% | 15.2% | 19% | 4.19% | 19.6% | inactive | inactive | 16.6 µM (active) | – | – | – |
| COc1cc(N2CCN(C)CC2)ccc1Nc1nc(N)c(C(=O)c2c(Cl)cccc2Cl)s1 | 20.2% | 8.77% | 14.6% | 21.1% | 72.5% | 49.7% | inactive | inactive | 13.2 µM (active) | – | – | – |
| COc1ccc(-c2ccc3ncc4c(c3c2)n(-c2ccc(N3CCNCC3)c(C(F)(F)F)c2)c(=O)n4C)cn1 | 7.25% | 6.37% | 9.13% | 3.39% | 0.968% | 0.939% | inactive | inactive | 0.0469 µM (active) | – | – | – |
| O=C(c1ccc(F)c(F)c1Nc1ccc(I)cc1F)N1CC(O)([C@H]2CCCCN2)C1 | 11% | 11.1% | 20.2% | 4.74% | 3.78% | 2.16% | inactive | inactive | 26.4 µM (active) | – | – | – |
| COc1cc(Cl)cn2c(-c3cccc(NC4CNC4)n3)cnc12 | 39.6% | 27.3% | 33.2% | 42.7% | 91.4% | 5.98% | inactive | inactive | 26.4 µM (active) | – | – | – |
| COc1cc(Nc2nc3ccccc3nc2NS(=O)(=O)c2ccc(NC(=O)c3ccc(C)c(OC)c3)cc2)cc(OC)c1 | 42% | 40.5% | 32.8% | 17.6% | 32.5% | 78.5% | inactive | inactive | 18.7 µM (active) | – | – | – |
| C[C@@H]1[C@H](C)CC[C@]2(C(=O)O)CC[C@]3(C)C(=CC[C@@H]4[C@@]5(C)CC[C@H](O)C(C)(C)[C@H]5CC[C@]43C)[C@@H]12 | 4.81% [at 57.5 µM] | 55.6% [at 57.5 µM] | 8% [at 57.5 µM] | 3.02% [at 57.5 µM] | 41.3% [at 92.2 µM] | 29% [at 92.2 µM] | inactive | inactive | 2.7 µM (active) | – | – | – |
| COc1ccc2ccc(=O)oc2c1CC=C(C)C | 94.2% | 15.6% | 73.4% | 80.3% | 124% | 97.4% | inactive | inactive | 23.5 µM (active) | – | – | – |
| Oc1cc(O)cc(C=Cc2ccc(O)c(O)c2)c1 | 39.8% | 76.7% | 32.1% | 50.9% | 3.35% | 3.72% | 23.5 µM (active) | 4.18 µM (active) | 20.9 µM (active) | – | – | – |
| Cc1nn(Cc2ccccc2Cl)c(C)c1CN(C)CC(O)COc1ccc(Cl)cc1 (stereo not given) | 9.8% | – | 16.7% | 7.87% | 18% | 53.4% | inactive | inactive | 23.5 µM (active) | 29.8% | 18.1% | 8.74% |
| O=C(NC[C@H](O)CO)c1ccncc1Nc1ccc(I)cc1F | 60.9% | 101% | 56.7% | 54.8% | 5.6% | 12.1% | inactive | inactive | 18.7 µM (active) | – | – | – |
| C=C[C@@H]1CN2CCC1C[C@@H]2C(O)c1ccnc2ccc(OC)cc12 (stereo not given in full) | – | 9.53% | 12% | 3.29% | 130% | 86% | inactive | inactive | 3.72 µM (active) | 2.76% | 2.53% | 2.91% |
| c1cc(OCCN2CCCCC2)cc(-c2n[nH]c3ccc(-c4ncn[nH]4)cc23)c1 | 8.07% | 9.76% | 9.96% | 3.58% | 107% | 20.5% | inactive | inactive | 10.5 µM (active) | – | – | – |
| Nc1ncnc2c1c(-c1cccc(OCc3ccccc3)c1)cn2C1CC(CN2CCC2)C1 (stereo not given) | 31.5% | 30.5% | 21.6% | 12.8% | 26.4% | 44.4% | inactive | inactive | 20.9 µM (active) | – | – | – |
| C[C@H]1[C@H](O)O[C@@H]2O[C@@]3(C)CC[C@@H]4[C@H](C)CC[C@@H]1[C@@]24OO3 | 18.9% | 7.23% | 13.8% | 11.1% | 15.8% | 7.2% | inactive | inactive | 3.32 µM (active) | – | – | – |
| Clc1ccc(C2(c3ccc(-c4cn[nH]c4)cc3)CCNCC2)cc1 | 4.5% | 9.74% | 12.8% | 4.19% | 16.8% | 10.8% | inactive | inactive | 14.8 µM (active) | – | – | – |
| CC1CCN(c2cc(N3CCN(C)CC3)ccc2NC(=O)c2cc(C#N)c[nH]2)CC1 | 39.9% | 80.6% | 36.9% | 50.4% | 107% | 104% | inactive | inactive | 26.4 µM (active) | – | – | – |
| O=C(O)c1ccc(O)c2ncc(N3CCOCC3)cc12 | 15.1% | – | 16.8% | 11% | 110% | 100% | inactive | inactive | 26.4 µM (active) | 22.3% | – | – |
